tim10-1 inh = growth inhibitors of tim10-1 mutant yeast, primary screen, luminescence, uHTS; hit rate 2.2% among 330,000; AID 463190, 2010; inhibition, % at 20 µM; S. cerevisiae tim10-1 ts strain growth, BacTiter-Glo, 24 h;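 active = inhibition of at least 40%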;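 note: mutant grown at 25 °C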
NALP1 inh = NALP1 inflammasome inhibitors in reconstituted yeast, colorimetric, S. cerevisiae, triplicate retest; S. cerevisiae NALP1/ASC/caspase-1 growth, X-gal OD620, 72 h; inhibition, % at 10 µM; hit rate 0.61% among 280,000; in the data active = inhibition mostly above about 24%, no sharp cut-off; inactive = mostly below about 32%
TIM10 inh = growth inhibitors of isogenic TIM10 control yeast, primary screen, counter-screen for tim10-1 yeast inhibitor project, luminescence, uHTS; S. cerevisiae TIM10 strain growth, BacTiter-Glo luminescence, 24 h; inhibition, % at 10 µM; hit rate 1.4% among 330,000;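 active = inhibition of 40% or more at the single tested concentration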;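 note: wild-type TIM10 isogenic control strain grown at permissive 25 °C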
SKKanGAS inh = S. pyogenes SKKanGAS growth inhibitors in kanamycin, primary screen, streptokinase expression inhibitor project, SKKanGAS strain, BacTiter-Glo luminescence | 6 h | inhibition, % at 7.5 µM | hit rate 1.3% among 300,000;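 active = mean replicate score, as percent of positive control median, at least 50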;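 note: strain carries kanamycin resistance gene driven by streptokinase promoter and grows in 40 µg/ml kanamycin; loss of luminescence reflects streptokinase promoter inhibition or plain growth inhibition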
tim23-1 inh = growth inhibitors of tim23-1 mutant yeast, primary screen, luminescence, uHTS. S. cerevisiae tim23-1 growth, BacTiter-Glo luminescence, 24 h. inhibition, % at 20 µM. hit rate 1.3% among 330,000. AID 463212, 2010;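 active = growth inhibition of the mutant yeast at or above 50%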;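 note: temperature-sensitive mutant grown at 25 °C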
NALP3 yeast inh = NALP3 inflammasome inhibitors in reconstituted yeast, primary screen, luminescence, uHTS; Yeast reconstituted NLRP3/ASC/caspase-1, beta-gal luminescence, 24 h; inhibition, % at 10 µM; hit rate 0.39% among 330,000; AID 2825, 2010;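 active = inhibition of 50% or more; inactive = inhibition below 50%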
tim10-1 confirm = growth inhibitors of tim10-1 mutant yeast, confirmation, single concentration, luminescence, S. cerevisiae. S. cerevisiae tim10-1 ts strain growth, BacTiter-Glo, 24 h. shares compounds with tim10-1 inh. hit rate 56% among 7,400. inhibition, % at 20 µM. AID 463213, 2010;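 active = inhibition of yeast growth at or above a set limit in either of two repeat tests at 20 µM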;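 note: tim10-1 mutant grown at permissive 25 °C to find synthetic lethal compounds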
A number is an active result; – = inactive; ? = inconclusive; · = no result shown. Shown are actives, neighbours in structure and some others; about 4.9% of the full set was active somewhere.

SMILES | tim10-1 inh | NALP1 inh | TIM10 inh | SKKanGAS inh | tim23-1 inh | NALP3 yeast inh | tim10-1 confirm
CC(=O)Nc1cc(C(F)(F)F)ccc1OCCOc1ccccc1 | 47 | · | – | – | – | – | –
O=C(CN1CCC(C(=O)c2ccc(Cl)cc2)CC1)Nc1ccc2c(c1)OCCO2 | 44 | – | – | – | – | – | –
CCOC(=O)C1CCN(C(=O)CCC(=O)NNc2nc3ccccc3c3nc(C)nn23)CC1 | – | – | – | – | – | – | ·
NC(=O)C1(N2CCCCC2)CCN(c2ccc3nnc(-c4ccccc4)n3n2)CC1 | – | – | – | – | – | – | ·
COc1ccccc1-c1noc(CCCC(=O)NC2CCCCC2)n1 | – | – | – | – | – | – | ·
N#Cc1cn(Cc2cccc(Cl)c2)c2ccccc12 | – | – | – | – | – | – | ·
CN1CC(c2ccc(C#N)cc2)C2(COc3ccccc3C2=O)C12C(=O)Nc1ccccc12 (stereo not given) | 40 | – | – | – | – | – | 40
CCN(Cc1ccncc1)Cc1c(O)ccc2cc(Br)ccc12 | 46.3 | – | – | – | – | – | –
CCOc1cccc(/C=N/NC(=S)Nc2cc(S(=O)(=O)N3CCOCC3)ccc2N2CCOCC2)c1O | 44 | – | – | – | – | – | –
O=C(O)c1cccc(Nc2ncnc3c2cnn3-c2ccccc2)c1 | – | – | – | – | – | – | ·
N#Cc1c(NC(=S)NC(=O)Cc2cccs2)sc2c1CCCCC2 | 47 | – | – | 59 | – | – | –
O=C(CSc1nnc(-c2cccnc2)n1Cc1ccco1)c1ccc2ccccc2c1 | 45 | – | – | – | – | – | –
CCOc1ccc2nc(N3CCOCC3)nc(C)c2c1 | – | – | – | – | – | – | ·
c1ccc(CNc2ncnc3sc4c(c23)CCCC4)nc1 | 45 | – | – | – | – | – | 36
CC(=O)c1ccc2c(c1)c(C#N)c1ccccc1[n+]2[O-] | 68 | – | – | – | – | – | 51
CC(C)(C)C(=O)Nc1ccccc1C(=O)Nc1cc(Cl)ccc1Cl | 43.3 | – | – | – | – | – | 36.1
COc1cc(C)nc(NCc2ccccc2)n1 | – | – | – | – | – | – | ·
O=[N+]([O-])c1cccc(-c2n[nH]c(=S)n2Cc2ccccc2)c1 | – | – | – | – | – | – | ·
Cc1cccc(/C=C2\Sc3ccc(C(=O)N4CCOCC4)cc3N(C)C2=O)c1 | – | – | – | – | – | – | ·
CCCS(=O)(=O)c1c(S(=O)(=O)CCC)c2cnccn2c1C(=O)c1ccc(Cl)cc1 | – | – | – | – | – | – | ·
Brc1ccc(CSc2nnc(-c3ccccn3)n2Cc2ccco2)cc1 | 40 | – | – | – | – | – | 33
CNC(=O)COc1coc(CN2CCN(c3ccccc3F)CC2)cc1=O | – | – | – | – | – | – | ·
CCSc1nc2c(cnn2-c2ccc(C)cc2)c(=O)[nH]1 | 41 | – | – | – | – | – | –
Cc1cc(N2CCN(c3ccccc3Cl)CC2)n2cc(-c3ccccc3)nc2n1 | 42 | · | – | ? | – | – | 49
Cc1nc(NCc2ccccn2)c2c3c(sc2n1)CCCC3 | 41 | – | – | – | – | – | 41
Cc1ccc(NC(=S)NCCc2ccc(F)cc2)c(C)c1 | – | – | – | – | – | – | ·
CCc1ccc(/C=C(\C)C(=O)c2c(C)cc(C)[nH]c2=O)cc1 | – | – | – | – | – | – | ·
CC1CCCc2sc3ncn(N)c(=N)c3c21 (stereo not given) | – | – | – | – | – | – | ·

Screening results as filed in PubChem BioAssay.
